Test results published in PubChem BioAssay (NCI).
This is part of a sample that, as a whole, favours compounds with a hit. Of some 83,000 tested, about 20% had one in any assay.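 Single-concentration screen, 48 h exposure, 96-well plates. Endpoint: percent growth. Below 10 = active.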 A number with no mark means an inactive call. Active and inactive are the calls of the source.

Tests used:
Assay in all cases: NCI-60 one-dose screen, 48 h (100 = growth as untreated, 0 = no growth, -100 = all killed)
Conditions in all cases: 10 µM unless noted
HCT-15 colon = tested on: HCT-15 colon
HT29 colon = tested on: HT29 colon
SNB-75 CNS = tested on: SNB-75 CNS
SNB-19 CNS = tested on: SNB-19 CNS
U251 CNS = tested on: U251 CNS
PC-3 prostate = tested on: PC-3 prostate
SK-MEL-5 melanoma = tested on: SK-MEL-5 melanoma
LOX IMVI melanoma = tested on: LOX IMVI melanoma
SK-MEL-28 melanoma = tested on: SK-MEL-28 melanoma
EKVX NSCLC = tested on: EKVX NSCLC
SN12C renal = tested on: SN12C renal
UO-31 renal = tested on: UO-31 renal
TK-10 renal = tested on: TK-10 renal
ACHN renal = tested on: ACHN renal
CAKI-1 renal = tested on: CAKI-1 renal
A498 renal = tested on: A498 renal
MOLT-4 leukemia = tested on: MOLT-4 leukemia
UACC-62 melanoma = tested on: UACC-62 melanoma
SK-MEL-2 melanoma = tested on: SK-MEL-2 melanoma
CCRF-CEM leukemia = tested on: CCRF-CEM leukemia

SMILES	growth (HCT-15 colon)	growth (HT29 colon)	growth (SNB-75 CNS)	growth (SNB-19 CNS)	growth (U251 CNS)	growth (PC-3 prostate)	growth (SK-MEL-5 melanoma)	growth (LOX IMVI melanoma)	growth (SK-MEL-28 melanoma)	growth (EKVX NSCLC)	growth (SN12C renal)	growth (UO-31 renal)	growth (TK-10 renal)	growth (ACHN renal)	growth (CAKI-1 renal)	growth (A498 renal)	growth (MOLT-4 leukemia)	growth (UACC-62 melanoma)	growth (SK-MEL-2 melanoma)	growth (CCRF-CEM leukemia)
CC(C)OC1=C(Cl)C(=O)c2ccccc2C1=O	51.4%	113%	75.8%	90.1%	57.4%	69.1%	96.8%	86.5%	101%	103%	90.5%	76.7%	110%	98.5%	106%	112%	39.8%			
COC(=O)CCC(=O)c1ccccc1	102%	105%	117%	102%	100%	117%	130%		108%	89.7%	103%	118%	118%	106%	96.8%	112%	101%	104%	110%	101%
COc1ccc(NC(=O)c2ccc3c(c2)nc(-c2ccc(Cl)cc2)n3-c2cc(C(C)(C)C)[nH]n2)cc1	82.6%	116%	77.8%	82.6%	83.3%	68.1%	70.7%		95.4%		86%	62.4%	75.8%	90.1%	61%	62.2%	55.1%	79.6%	92.7%	
O=C1Nc2ccc(Cl)cc2/C1=N/N=C(c1ccccc1)c1ccccc1	87.2%	98.3%	74.5%	62.7%	94.5%	86.2%	99%	87.5%	117%		93.7%	63.9%	111%	87.5%	63%		93.3%	84.6%		92.7%
COc1ccc(-c2nc3sc(C)nn3c2-c2nc3cc(C)c(C)cc3[nH]2)cc1	80.6%	99.2%	87.1%	110%	103%	86%	93%	94.8%	96%		87.5%	85.9%	118%	89.7%	89.8%	102%	78.1%	88.5%		85.9%
COc1ccc(-c2nn(-c3ccc(NC(=O)c4ccc(Cl)c(Cl)c4)cc3)cc2-c2ccncc2)cc1Cl	-1.71% (active)	-27.7% (active)	59.4%	56.7%	25%	26.7%	5.09% (active)		65.8%	56.4%	80.5%	2.82% (active)		52.6%	-13.7% (active)	-0.135% (active)	13.8%	24.5%	43.5%	37.4%
Cc1ccc2nc(NC(=O)CSC(=S)N3CCN(C)CC3)sc2c1	102%	106%	90.8%	108%	108%	95.6%	107%	-72.3% (active)	116%	98.1%	100%	78.5%	122%	100%		108%	123%			
COCCOC1=C(Cl)C(=O)c2ccccc2C1=O	13%	99%	8.63% (active)	88.4%	8.18% (active)	18.7%	-7.27% (active)	22.1%	13.7%	38.9%	33.4%	-20.2% (active)	97.9%	23.7%		67.6%	21.7%			
O=c1oc2ccccc2cc1-c1csc(N=Nc2c(O)[nH]c3ccc(Br)cc23)n1	105%	109%	86.2%	95.8%	103%	102%	96.5%	99.9%	101%	95.8%	98.7%	86.3%	111%	97.9%	93.4%		120%	95%		97.2%
